From PubChem BioAssay (NCATS)
Inconclusive results are not listed. Active and inactive are the calls of the source. Unless noted, the call rests on the fitted dose curve; in most records, active means well fitted curve in the direction sought with a large enough effect; inconclusive means small, poorly fitted or top-dose-only effect, or another doubt; inactive means no such curve, though single readings can be large; an effect the other way counts as inactive or inconclusive.

Experiments:
[1] = Cellular Toxicity (caspase-3) HepG2 (AID 654);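 further: cells exposed to compound for 16 hours before reading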
Procedure, shortened: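 HepG2 cells (1500/well) in complete medium were treated with compounds for 16 hr at 37 °C. Caspase-3/7 activity was then read as luminescence from peptide-aminoluciferin cleavage. AC50 came from Hill fits, normalized to DMSO and 100 uM tamoxifen.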

[2] = Cellular Toxicity (caspase-3) Jurkat (AID 655);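 further: cells exposed to compound for 16 h at 37 °C before reading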
Procedure, shortened: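 Caspase 3/7 activation is scored as increased luminescence in Jurkat cells cultured with compound for 16 hours in complete medium. AC50 values come from Hill fits of qHTS concentration-response data normalized to DMSO and 100 uM tamoxifen controls.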

[3] = Cellular Toxicity (caspase-3) HUV-EC-C (AID 656)
Procedure, shortened: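 Read-out: luminescence proportional to caspase 3/7 activity, measured 20 min after adding Caspase-Glo 3/7 reagent. Cells (HUV-EC-C) had received compound for 16 hr at 37°C. Increases relative to DMSO and 100 uM tamoxifen gave concentration-response AC50 values.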

[4] = Cellular Toxicity (caspase-3) SHSY5Y (AID 657);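 further: cells exposed to compound for 16 hours at 37 °C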
Procedure, shortened: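 Cells plated and incubated 5 h at 37 °C, dosed over a concentration range, incubated 16 h, then given Caspase-Glo 3/7 reagent for 1 h at room temperature before luminescence reading. Staurosporine (10 uM) defined full stimulation.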

[5] = Cellular Toxicity (caspase-3) BJ (AID 658)
Procedure, shortened: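 Luminescent aminoluciferin-substrate cleavage reports caspase 3/7 activity in normal human BJ fibroblasts after 16 hr compound exposure at 37 °C. Normalized to DMSO (basal) and 10 uM staurosporine (100%); AC50 from Hill fit of concentration-response.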

[6] = Cellular Toxicity (caspase-3) MRC-5 (AID 659)
Procedure, shortened: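 Luminescence from caspase-cleaved aminoluciferin substrate (Caspase-Glo 3/7, 1 hr RT) reports caspase 3/7 activity in MRC-5 lung fibroblasts after 16 hr compound exposure. Normalized to DMSO basal and 10 uM staurosporine as 100%; AC50 from Hill fits.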

[7] = Cellular Toxicity (caspase-3) Mesangial (AID 660);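 further: cells exposed to compound for 16 h before the caspase read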
Procedure, shortened: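 Human renal glomerular mesangial cells (1000/well) were treated with compounds for 16 h at 37 °C in complete medium, then caspase 3/7 activity was read by Caspase-Glo luminescence. Data were normalized to DMSO and 100 uM tamoxifen; AC50 from Hill fits.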

[8] = Cellular Toxicity (caspase-3) SK-N-SH (AID 661)
Procedure, shortened: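 SK-N-SH human neuroblastoma cells (1500/well) were treated with compounds for 16 hr at 37 °C in complete medium; caspase 3/7 activity was read by Caspase-Glo luminescence. AC50 came from Hill fits of data normalized to DMSO and 10 uM staurosporine.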

[9] = Cellular Toxicity (caspase-3) H-4-II-E (AID 663);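 further: cells exposed to compound for 16 hr before readout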
Procedure, shortened: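 Luminescence from caspase-cleaved aminoluciferin substrate, read 20 min after reagent addition, reports caspase 3/7 activation in rat H-4-II-E cells after 16 hr compound exposure. Normalized to DMSO (basal) and 100 uM tamoxifen (100%); AC50 from Hill fits.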

[10] = target: 3',5'-cyclic-AMP phosphodiesterase 4B (Homo sapiens) (UniProt Q07343); experiment: qHTS Assay for Inhibitors of PDE-IV (AID 607; active means well fitted activation curve with a large enough effect in the main read-out, with a control signal flat, not every such curve was filed as active)
Chain of 3',5'-cyclic-AMP phosphodiesterase 4B (Homo sapiens) (Q07343 whole entry, looked up): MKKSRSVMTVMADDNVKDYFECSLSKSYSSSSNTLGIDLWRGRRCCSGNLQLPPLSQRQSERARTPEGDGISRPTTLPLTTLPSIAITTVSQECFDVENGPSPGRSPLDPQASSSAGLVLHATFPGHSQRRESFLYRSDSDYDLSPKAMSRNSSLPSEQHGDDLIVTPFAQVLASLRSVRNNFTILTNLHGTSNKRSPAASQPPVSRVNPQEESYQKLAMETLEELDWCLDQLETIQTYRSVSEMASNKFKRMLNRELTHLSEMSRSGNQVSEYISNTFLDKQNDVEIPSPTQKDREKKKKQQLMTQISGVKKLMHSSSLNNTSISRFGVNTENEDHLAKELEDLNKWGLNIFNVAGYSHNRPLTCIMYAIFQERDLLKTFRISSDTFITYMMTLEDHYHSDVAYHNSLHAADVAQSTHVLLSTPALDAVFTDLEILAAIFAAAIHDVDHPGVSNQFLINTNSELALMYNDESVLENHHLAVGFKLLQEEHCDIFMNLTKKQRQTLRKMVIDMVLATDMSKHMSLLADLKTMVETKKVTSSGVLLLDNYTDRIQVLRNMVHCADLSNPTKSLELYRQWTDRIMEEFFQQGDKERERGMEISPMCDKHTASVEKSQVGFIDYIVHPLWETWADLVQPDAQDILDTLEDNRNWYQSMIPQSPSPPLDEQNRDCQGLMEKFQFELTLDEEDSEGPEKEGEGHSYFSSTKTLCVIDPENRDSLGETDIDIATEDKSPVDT
Procedure, shortened: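 Live HEK293 cells with a modified cyclic nucleotide-gated (CNG) channel report intracellular cAMP via membrane-potential dye fluorescence (ex 535/em 590 nm). Endogenous PDE-IV was targeted. Compounds were tested at up to 22.9 uM final; RO 20-1724 100 uM served as control.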

Measured: outcome

COc1ccc(CCC(=O)c2c(O)cc(O[C@@H]3O[C@H](CO)[C@@H](O)[C@H](O)[C@H]3O[C@@H]3O[C@@H](C)[C@H](O)[C@@H](O)[C@H]3O)cc2O)cc1O
not listed: [10]
inactive: all other assays above

C=C1C[C@]23C[C@@]1(O)CC[C@H]2[C@@]12C=C[C@H](O)[C@@](C)(C(=O)O1)[C@H]2[C@@H]3C(=O)O
not listed: [10]
inactive: all other assays above

CCc1cccc2c3c([nH]c12)[C@@](CC)(CC(=O)O)OCC3
inactive: [10]

C[C@]1(C2CCCC2)Cc2cc(OCC(=O)O)c(Cl)c(Cl)c2C1=O
inactive: [10]

CC(C)C[C@H](NC(=O)[C@@H]1O[C@H]1C(=O)O)C(=O)NCCCCN=C(N)N
inactive: [10]
